Reference: PubChem BioAssay (NCATS)
Records with an inconclusive call do not appear. Activity calls are given as the source filed them. Unless noted, the call rests on the fitted dose curve; in most records, active means well fitted curve in the direction sought with a large enough effect; inconclusive means small, poorly fitted or top-dose-only effect, or another doubt; inactive means no such curve, though single readings can be large; an effect the other way counts as inactive or inconclusive.

What was measured:
[1] = Cell Viability - LYMP1-002 - Assay at 16 hr (AID 948)
In short: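 LYMP1-002 human lymphoblastoid cells, 2500/well, were treated with compounds for 16 hr at 37 C in complete medium. Viability was read as intracellular ATP by CellTiter-Glo luminescence, and AC50 was derived from a Hill fit to concentration-response data.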

[2] = Cell Viability - LYMP1-003 - Assay at 40 hr (AID 964); further: nearly all actives have a fitted effect of over 60% in size
In short: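 Human lymphoblastoid LYMP1-003 cells, 2500/well in complete medium, rested 5 hr at 37 C, then exposed to compounds for 40 hr at 37 C. Viability read as intracellular ATP by CellTiter-Glo luminescence; AC50 from Hill fits of concentration-response data.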

[3] = Cell Viability - LYMP2-005 (AID 967)
In short: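 Human lymphoblastoid LYMP2-005 cells, 2,500 per well in complete medium, rested 5 h at 37C then compound-treated 24 h at 37C. Intracellular ATP read by CellTiter-Glo luminescence after 30 min at room temperature; AC50 from Hill-equation fits of concentration-response data.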

[4] = Cell Viability - LYMP2-009 (AID 968); further: nearly all actives have a fitted effect of over 55% in size
[5] = Cell Viability - LYMP2-002 (AID 977);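 further: compound exposure lasted 24 h at 37 °C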
In short: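 Cytotoxicity is scored as concentration-dependent loss of cellular ATP in a human lymphoblastoid line after 24 hr compound treatment at 37 C. AC50 is obtained by modelling concentration-response data with the Hill equation.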

[6] = Cell Viability - LYMP1-002 - Assay at 40 hr (AID 994); further: nearly all actives have a fitted effect of over 60% in size
In short: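 Human lymphoblastoid cells, 2500/well in complete medium, were preincubated 5 hr at 37 C, then exposed to compounds for 40 hr at 37 C. Intracellular ATP was read by CellTiter-Glo luminescence after 30 min at room temperature; AC50 from Hill-equation fits.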

[7] = molecular target: Cytochrome P450 3A4 (Homo sapiens) (UniProt P08684); experiment: qHTS Assay for Inhibitors and Substrates of Cytochrome P450 3A4 (AID 884); further: nearly all actives have a fitted effect of over 50% in size
Sequence of Cytochrome P450 3A4 (Homo sapiens) (P08684 whole entry, looked up): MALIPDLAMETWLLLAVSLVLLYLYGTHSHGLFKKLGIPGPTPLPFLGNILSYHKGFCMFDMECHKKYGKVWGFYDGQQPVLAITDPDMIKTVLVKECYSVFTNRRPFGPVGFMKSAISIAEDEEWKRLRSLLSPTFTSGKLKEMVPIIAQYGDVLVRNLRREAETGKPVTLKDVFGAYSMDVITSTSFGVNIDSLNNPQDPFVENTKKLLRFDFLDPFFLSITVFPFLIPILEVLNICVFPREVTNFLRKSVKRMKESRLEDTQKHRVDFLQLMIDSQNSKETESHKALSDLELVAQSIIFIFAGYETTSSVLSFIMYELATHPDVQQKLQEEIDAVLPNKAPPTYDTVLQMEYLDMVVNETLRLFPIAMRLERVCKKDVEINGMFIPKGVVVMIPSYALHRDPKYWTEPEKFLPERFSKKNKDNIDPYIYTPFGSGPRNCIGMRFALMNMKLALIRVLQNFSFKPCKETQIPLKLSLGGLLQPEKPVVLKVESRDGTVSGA
In short: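 20 nM human CYP3A4 with 25 uM Luciferin-PPXE (at KM) in 200 mM KPO4, preincubated 10 min with compound; NADPH regeneration started a 60 min RT reaction. Luciferin detected by luminescence, normalized to 57 uM ketoconazole as full inhibition.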

[8] = Cell Viability - LYMP2-022 (AID 987); further: nearly all actives have a fitted effect of over 55% in size
In short: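 Human lymphoblastoid cells, 2500/well, preincubated 5 hr at 37 C, then exposed to compounds over a concentration range for 24 hr at 37 C in complete medium. Viability read as intracellular ATP by CellTiter-Glo luminescence after 30 min at room temperature; AC50 from Hill fits.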

[9] = qHTS assay to identify small molecules that stimulate interleukin-8 (IL-8) secretion (AID 651758; active means well fitted activation curve with a large enough effect in the signal ratio; the % refers to the signal ratio)
In short: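 Secreted IL-8 measured by TR-FRET sandwich (cryptate and XL665 antibodies) from THP-1 cells exposed to compound overnight (16 hrs, 37 C).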

[10] = qHTS assay for small molecule antagonists of the retinoid-related orphan receptor gamma (ROR-gamma) signaling pathway - cell viability counter screen (AID 720652; active means well fitted curve in the direction sought with a large enough effect in the repeat runs; an effect the other way counts as inactive or inconclusive;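 further: compound exposure lasted 16 hr before ATP read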)
In short: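 Counter screen in CHO cells carrying TET-inducible ROR-gamma and an ROR response element-luciferase reporter; cells plated 5 hr, compound pinned, doxycycline added, then 16 hr at 37 C. Viability read as intracellular ATP by CellTiter-Glo luminescence.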

Measured: Potency
Potency means the concentration at half of the fitted maximal effect.

O=Nc1ccc(Nc2ccccc2)cc1
active: [1] 10 µM | [2] 7.94 µM | [3] 10 µM | [4] 7.94 µM | [5] 5.01 µM | [6] 12.6 µM

C=CC(=O)OCC(CO)(COC(=O)C=C)COC(=O)C=C
active: [7] 7.94 µM | [2] 3.98 µM | [3] 2.51 µM | [6] 5.01 µM

c1cc(OCC2CO2)cc(OCC2CO2)c1 (stereo unspecified)
active: [7] 15.8 µM | [4] 39.8 µM | [5] 39.8 µM | [8] 31.6 µM | [9] 42.2 µM

C=C1CC[C@H](O)C/C1=C/C=C1\CCC[C@]2(C)[C@@H]([C@H](C)CCCC(C)C)CC[C@@H]12
active: [10] 66.8 µM
